Bioassay records deposited in PubChem by National Center for Advancing Translational Sciences (NCATS).
DT40 TDP1 no CPT: qHTS for Inhibitors of human tyrosyl-DNA phosphodiesterase 1 (TDP1): qHTS in cells in absence of CPT; DT40 Tdp1-/- hTDP1 cells, no CPT, ATP luminescence, 48 h; Potency, µM (highest dose often 46.2 µM), for the others: at the top dose activity change, negative = growth inhibition, hits mostly inhibitors; 420,000 compounds, 15% hits; also: potency is read from the fitted curve at half-maximal effect; nearly all actives have a fitted effect of over 55% in size
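Chicken DT40 Tdp1-/- cells stably complemented with human TDP1 were seeded at 400 cells/well with DMSO in place of 20 nM camptothecin. After compound pinning, cells grew at least 48 hr at 37 °C; viability read by CellTiter-Glo luminescence.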
IL1B secr inh: inflammasome signaling inhibition, IL-1 beta readout; THP-1 LPS/ATP IL-1B secretion, AlphaLISA, 16 h; hits give low values; activity change, % at 57.5 µM; 360,000 compounds, 4.7% hits; AID 743279; in the data active = activity change below about -50%; inconclusive = mostly about -30% to -49%
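Secreted IL-1B measured by AlphaLISA bead assay after 16 h compound exposure of THP-1 cells; compounds (final up to 57.5 uM) added 1 h before LPS (250 ng/mL) and ATP (1.25 mM) stimulation; lower signal means less secretion.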
ALOX12 inh: blocks human arachidonate 12S-lipoxygenase | P18054 | purified 12hLO, xylenol orange hydroperoxide absorbance | AID 1671190 | Potency, µM (highest dose often 108 µM), for inactives: at the top dose activity change, negative = inhibition, actives largely listed as inhibitors | 580,000 compounds, 1.1% hits; also: potency is read from the fitted curve at half-maximal effect
Target sequence (P18054 whole entry, looked up): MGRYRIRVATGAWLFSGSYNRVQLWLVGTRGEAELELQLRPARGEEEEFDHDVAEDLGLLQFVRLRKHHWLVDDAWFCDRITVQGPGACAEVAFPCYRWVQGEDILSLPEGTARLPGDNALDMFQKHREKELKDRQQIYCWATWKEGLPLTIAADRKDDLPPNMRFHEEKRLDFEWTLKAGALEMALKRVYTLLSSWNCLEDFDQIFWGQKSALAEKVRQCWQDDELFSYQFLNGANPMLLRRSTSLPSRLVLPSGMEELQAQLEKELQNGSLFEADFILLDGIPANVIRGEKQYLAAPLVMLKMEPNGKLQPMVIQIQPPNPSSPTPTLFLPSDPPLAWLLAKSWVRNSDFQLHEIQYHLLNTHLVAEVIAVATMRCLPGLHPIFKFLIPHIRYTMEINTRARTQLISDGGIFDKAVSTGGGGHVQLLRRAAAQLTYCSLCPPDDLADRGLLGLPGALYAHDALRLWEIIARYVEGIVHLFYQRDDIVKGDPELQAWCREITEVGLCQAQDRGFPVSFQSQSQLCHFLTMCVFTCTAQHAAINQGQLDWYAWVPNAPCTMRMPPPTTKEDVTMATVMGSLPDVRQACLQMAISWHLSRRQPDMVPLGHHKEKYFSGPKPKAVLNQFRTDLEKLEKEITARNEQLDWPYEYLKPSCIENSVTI
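Purified human 12hLO (150 nM final) in 25 mM Hepes, 0.01% Triton X-100, pH 7.0 was preincubated 15 min at room temperature with compound. Then 40 uM arachidonic acid was added, 30 min. Hydroperoxide was read by Fe-XO absorbance ratio 573/405 nm.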
HT1080-NT tox: kills 2HG-producing HT-1080-NT fibrosarcoma cells; HT-1080-NT fibrosarcoma viability, CellTiter-Glo ATP luminescence, 48 h; Potency, µM (titrated, usually from 46.1 µM), for the others: top-dose activity, negative = less viability, hits mostly cytotoxic; 360,000 compounds, 1.6% hits; AID 686970;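 also: NT is the 2HG producing partner of a matched IDH1 knockdown line; potency is read from the fitted curve at half-maximal effect; 0% = DMSO-treated cells and -100% = media-only wells without cells; nearly all actives have a fitted effect of over 55% in size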
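HT-1080-NT; 750 cells/well; 5% FBS RPMI; 48 h compound, 37 degrees C; CellTiter-Glo luminescence; curve fitting and curve-class assignment.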
DT40 TDP1 CPT: DT40-hTDP1 cell growth loss with CPT; chicken DT40 Tdp1-/-;hTDP1 cells + 20 nM CPT, ATP luminescence, 48 h; Potency, µM (doses to about 46.2 µM), for the others: at the top dose activity change, negative = growth inhibition, actives largely listed as inhibitors; 420,000 compounds, 12% hits; AID 686979; also: potency is read from the fitted curve at half-maximal effect; nearly all actives have a fitted effect of over 55% in size
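Cell growth measured by CellTiter-Glo luminescence after a minimum 48 h, 37 C compound exposure with 20 nM CPT in Tdp1-knockout DT40 cells stably expressing hTDP1, seeded 400/well; qHTS titration format.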
HT1080 IDH1KD tx: HT-1080 IDH1 knockdown cell toxicity (counter line); Potency, µM (titrated, usually from 46.1 µM), for inactives: at the top dose activity, negative = toxicity, hits mostly cytotoxic; HT-1080 IDH1 knockdown viability, ATP luminescence, 48 h; 360,000 compounds, 2% hits;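 also: potency is read from the fitted curve at half-maximal effect; 0% = DMSO wells and -100% = cell-free medium wells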
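HT-1080-IDH1KD cells (IDH1 knocked down), 750/well in RPMI with 5% FBS, treated with compound 48 h at 37 degrees C. Viability by CellTiter-Glo luminescence, normalised to DMSO and no-cell wells; concentration-response curves classed.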
The depositor's hits bear a star; ? = inconclusive; . = not tested or not shown; [ ] = another dose, or the depositor's remark. Shown is part of a subset that was picked to be rich in hits. Unless noted, calls follow the shape of the dose curve; as a rule, active = well fitted curve in the direction sought with a large enough effect; inconclusive = small, poorly fitted or top-dose-only effect, or another doubt; inactive = no such curve, though single readings can be large; an effect the other way counts as inactive or inconclusive. Unless noted, % is scaled to controls: 0 for no effect and ±100 for the full control effect.

SMILES	DT40 TDP1 no CPT	IL1B secr inh	ALOX12 inh	HT1080-NT tox	DT40 TDP1 CPT	HT1080 IDH1KD tx
Cc1sc2ncnc(N3CCC(C(=O)N(C)CC(=O)Nc4cccc(F)c4)CC3)c2c1C	13µM*	?	0%	?	9.2µM*	?
COc1ccc(NC(=O)c2oc3ccccc3c2NC(=O)c2cc(OC)c(OC)c(OC)c2)cc1	12µM*	.	-1%	.	21µM*	.
CCCNC(=O)N1CCC(O)(c2cnc(CN3CCC3)s2)CC1	.	.	95%[176 µM]	.	.	.
CC(=O)c1cc(CC(=O)N2CCC3(CCCN(C(C)C)C3=O)C2)cs1 (stereo not given)	.	.	3%	.	.	.
Cc1ccc2nc(C)c(C(=O)N3CCN(S(=O)(=O)c4ccc(C#N)cc4)CC3)cc2c1	.	.	1%	.	.	.
Cc1ccc2c(Cl)cc(Cl)c(OCC(=O)NC(C)(C)C)c2n1	23µM*	11	?	-20%	?	-16%
COc1ccccc1N1C(=O)CN(S(=O)(=O)c2ccccc2)CC1(C)C(=O)NCCC(C)C (stereo not given)	.	.	18%	.	.	.
CC(C)[C@H](NC(=O)N1CCn2c1nc1ccccc12)C(=O)NCc1ccc(F)cc1	-19%	-94*	13%	-12%	?	-14%
O=C(Nc1nnc(-c2ccc3c(c2)CCCC3)o1)c1ccccc1	5.8µM*	110	?	?	5.2µM*	?
CN(C)C(CNC(=O)CC1C=CCC1)c1cccs1 (stereo not given)	.	.	23%	.	.	.
c1ccc(-c2ccc(CNC3CC3)cc2)cc1	0%	-87*	45%	6%	?	-6%
COCc1nnc2n1CCC(NC(=O)CCCc1nc3ccccc3s1)CC2 (stereo not given)	.	.	21%	.	.	.
COc1ccc(-c2cnc(C(N)=O)c(=O)[nH]2)cc1	-5%	-5	6.3µM*	8%	-25%	-1%
CCOC(=O)[C@]12CCC=C1N(Cc1cccc3ccccc13)C(=O)[C@H](CC(=O)NCCC(C)C)C2	21µM*	-55*	3%	?	23µM*	?
O=C(Nc1cccc(C(F)(F)F)c1)C1Cc2c(-c3ccc(Cl)cc3)ccnc2O1 (stereo not given)	?	-4	?	?	?	?
C(=C\c1ccnc2ccccc12)/c1cc2c3c(c1)CCCN3CCC2	2µM*	.	.	.	2.2µM*	.
Cc1cc(C(C)(C)C)oc1C(=O)O	0%	7	432%	7%	-4%	10%
CCOC(=O)C1=C(CSc2nc(CC)c(C)cc2C#N)OC(N)=C(C#N)C1c1ccc(OC)cc1 (stereo not given)	16µM*	5	-24%	-1%	?	7%
CCN(CC)S(=O)(=O)c1ccc(N2CCN(C)CC2)c(NC(=O)c2ccccc2F)c1	.	.	-6%	.	.	.
COc1ccc(C(=O)CCC(=O)N2CCN(c3cc(C)ccc3C)CC2)cc1	?	?	-6%	-6%	16µM*	-14%
CCOC(=O)C1=C(N)c2ccccc2CC1C1CCCC1 (stereo not given)	?	-8	-1%	0%	26µM*	-1%
O=C(CSC1=NCCN1)C1COc2ccccc2O1 (stereo not given)	?	-13	0%	2%	18µM*	?
Cc1ccc(-c2cc(-c3ccc4c(c3)NC(=O)CO4)nc3c2COc2ccc(C)cc2-3)cc1	2.1µM*	.	-19%	.	?	.
CCOc1ccc(C(=O)COC(=O)Cn2cnc3c2c(=O)n(C)c(=O)n3C)cc1	-5%	-1	-26%	21%	11%	9%
COc1ccc(Br)cc1CNC(=O)Cn1c(=O)c2cccn2c2ccc(F)cc21	13µM*	.	?	.	4.6µM*	.
SMILES	DT40 TDP1 no CPT	IL1B secr inh	ALOX12 inh	HT1080-NT tox	DT40 TDP1 CPT	HT1080 IDH1KD tx
COc1ccccc1C1NC(=O)NC(C)=C1C(=O)OCc1ccccc1 (stereo not given)	?	-16	0%	-10%	-19%	-10%
COc1ccc(N(Cc2cc3cc(OC)ccc3[nH]c2=O)C(=O)c2cccc(Cl)c2)cc1	?	.	-6%	.	?	.
COc1ccc(C)cc1NC1=C(Cl)C(=O)N(C2CCCCC2)C1=O	12µM*	4	0%	-3%	?	5%
O=C(NCc1ccc(Cl)cc1Cl)c1cccc(N2CCCS2(=O)=O)c1	?	.	0%	.	16µM*	.
CCN1C(=O)N[C@@H](c2cccc(F)c2)C(C(C)=O)=C1C	-22%	21	4%	19%	-28%	9%
CCOc1ccc2nc(Nc3nc(C)c(CCC(C)C)c(=O)[nH]3)nc(C)c2c1	.	.	-2%	.	.	.
N#Cc1c(NCCO)nc(NCc2ccccc2)c2c1CCN(Cc1ccccc1)C2	?	-26	.	?	?	-29%
CC(C)c1ccc2nc(NC(=O)C3CC3)sc2c1	?	-57*	-1%	-17%	?	-15%
CC(=O)N/N=C/c1cc([N+](=O)[O-])ccc1OCCOc1ccccc1	16µM*	12	-5%	-10%	?	-3%
CCOc1ccc(NC2=C(Cl)C(=O)N(C3CCCCC3)C2=O)cc1	-9%	-10	-11%	14%	1%	3%
CCOC(=O)N1CCN(C(=O)C[C@@H]2C[C@@]3(C(=O)OCC)CCC=C3N(Cc3ccc(Cl)cc3Cl)C2=O)CC1	15µM*	0	-26%	-17%	18µM*	?
Cn1c(=O)c2c(ncn2CC(=O)OCCCC(=O)c2ccc(Br)cc2)n(C)c1=O	6.5µM*	32	2%	-5%	18µM*	-8%
O=C(N/N=C/c1c(O)ccc2ccccc12)c1cccc(C(F)(F)F)c1	1µM*	23	?	?	0.65µM*	2.3µM*
CCOC(=O)NC(CN)c1ccccc1 (stereo not given)	.	.	9%	.	.	.
Cc1ccc(-c2cnn(-c3ccccc3)c2N)cc1	10%	0	-2%	-22%	?	-22%
Cc1ccc(/C=C/c2ccc(=O)n(Cc3ccccc3Cl)n2)cc1	26µM*	?	0%	?	16µM*	-1%[9.24 µM]
CCOC(=O)c1c(-c2ccc(C)cc2)csc1NC(=O)CCN1CCOCC1	23µM*	-13	?	-2%	?	11%
COc1cccc2sc(N(CCCN(C)C)C(=O)c3sc4ccccc4c3Cl)nc12	18µM*	-67*	?	-5%	?	-24%
COC(=O)C1=CN(c2ccc(Oc3ccccc3)cc2)C(N)=C(C#N)C1c1ccc(-c2ccccc2)cc1 (stereo not given)	?	-11	-24%	-2%	?	6%
O=C(Cc1ccc(-c2ccccc2)cc1)Nc1ccccn1	?	-69*	19%	-13%	1%	-25%
